Bioassay records (PubChem BioAssay)
Cruzain inh Det: qHTS Assay for Promiscuous and Specific Inhibitors of Cruzain (with detergent); Cruzipain (Trypanosoma cruzi), P25779; purified cruzain, Z-FR-AMC fluorescence, 0.01% Triton; Potency, µM, actives largely listed as inhibitors; 0.43% of 200,000 active; AID 1478, 2009; further: nearly all actives have a fitted effect of over 40% in size
Target sequence (P25779 123-467 limits assumed): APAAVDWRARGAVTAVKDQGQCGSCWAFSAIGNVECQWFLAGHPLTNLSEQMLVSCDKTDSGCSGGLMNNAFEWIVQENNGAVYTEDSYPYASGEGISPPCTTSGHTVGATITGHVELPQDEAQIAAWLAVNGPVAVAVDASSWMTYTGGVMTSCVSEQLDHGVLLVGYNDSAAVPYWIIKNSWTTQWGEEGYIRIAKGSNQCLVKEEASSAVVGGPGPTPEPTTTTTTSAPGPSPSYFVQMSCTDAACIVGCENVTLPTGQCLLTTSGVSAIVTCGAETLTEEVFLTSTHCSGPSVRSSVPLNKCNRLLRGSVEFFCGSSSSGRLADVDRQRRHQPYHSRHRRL
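Cysteine protease activity tested under reducing, mildly acidic conditions (100 mM sodium acetate pH 5.5, 5 mM DTT) plus 0.01% Triton X-100. Cruzain 1.5 nM; substrate Z-FR-AMC 2 uM; 15 min compound preincubation at room temperature.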
Cruzain noTriton: qHTS Assay for Promiscuous and Specific Inhibitors of Cruzain (without detergent) | purified cruzain, Z-FR-AMC fluorescence, no detergent | Potency, µM, hits mostly inhibitors | 2.3% of 200,000 active | AID 1476, 2009; further: nearly all actives have a fitted effect of over 40% in size
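Purified cruzain at 1.5 nM, pre-incubated 15 min with compound at room temperature in 100 mM sodium acetate pH 5.5, 5 mM DTT, 0.00005% Triton X-100. Reaction started with 2 uM Z-FR-AMC; AMC fluorescence increase over 60 s gives rate.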
Of the large screens only hits and unclear results are named; the others gave an inactive call; ! = a repeat was not active. Hits are enriched below; roughly 2.6% of the tested compounds scored in any of these assays. The call rests on the fitted dose curve; in most records, active means well fitted curve in the direction sought with a large enough effect; inconclusive means small, poorly fitted or top-dose-only effect, or another doubt; inactive means no such curve, though single readings can be large; an effect the other way counts as inactive or inconclusive.

Cc1ccc(NC(=O)Cn2nc(-c3ccccc3)nc(Cc3ccccc3)c2=O)cc1	none
Cc1ccc(C(=O)c2cnc3cc4c(cc3c2S(=O)(=O)c2ccccc2)OCCO4)cc1	Cruzain noTriton inconclusive
CSc1cccc(NC(=O)c2ccc3c(c2)c(C)c(C)n3Cc2ccc(F)cc2)c1	Cruzain noTriton 16µM
Cc1ccc(C)c2[nH]c(=O)c(CN(CCN3CCCC3)C(=O)Nc3cccc(Cl)c3)cc12	Cruzain noTriton 25µM
c1ccc(-c2ccc(CN3C[C@@H]4C(c5ccccc5)C5(c6ccccc6)CC4(C5)[C@H]3c3ccccc3)cc2)cc1 (stereo partly specified)	none
O=C(Cc1cccs1)Nc1c(C(=O)Nc2ccc(F)cc2)oc2ccccc12	none
Cc1ccc(-c2nc3c4ccccc4n(CC(=O)N4CCN(c5ccc(F)cc5)CC4)c(=O)n3n2)cc1	none
CCOc1ccc(-c2cn(-c3ccc(OC)cc3)c(SCC(=O)Nc3ccccc3Cl)n2)cc1	Cruzain noTriton inconclusive
O=C(CSc1nnc(-c2ccc(F)cc2)c2ccccc12)Nc1c(F)cccc1F	Cruzain noTriton 16µM
COc1cccc(Nc2ncc3nc(C)c(=O)n(CCC#N)c3n2)c1	none
COc1ccc(S(=O)(=O)NNC(=O)C2Cc3c(ccc4ccccc34)O2)cc1 (stereo unspecified)	none
COc1ccc(S(=O)(=O)c2c(Nc3ccc(C)cc3)sc(C(=O)c3ccc4c(c3)OCO4)c2N)cc1	Cruzain noTriton 3.2µM
O=C(N/N=C/c1cccc(OC2CSC2)c1)c1ccccc1O	Cruzain noTriton 10µM
COc1cc2ccc(=O)oc2cc1O	Cruzain inh Det 25µM!, Cruzain noTriton 32µM
COc1cccc(-c2cc(=O)c3cc(O)ccc3o2)c1	none
CCN(CC)C(=O)c1sc2nc(-c3cccs3)cc(-c3ccc(Cl)cc3)c2c1N	Cruzain noTriton 31.6µM
Cc1ccccc1Nc1c(-c2ccc(Br)cc2O)nc2sccn12	Cruzain noTriton 20µM
CSc1ccc(C(=S)N2CCN(C(c3ccccc3)c3ccccc3)CC2)cc1	Cruzain noTriton 3.98µM
CCCCc1sc(-c2c(C#N)c(N)nc3c2CCCCC3)cc1[N+](=O)[O-]	none
Cc1cc(C)cc(NC(=O)c2cc(CN3CCCC3)on2)c1	none
COCCNC(=O)CCC(=O)N1Cc2cccc(OC)c2Oc2ncccc21	none
COc1ccccc1CC(=O)Nc1ccc(-c2noc(COc3ccc(Cl)c(C)c3)n2)cc1	Cruzain noTriton 25µM
CCOC(=O)c1c(NC(=O)CSc2ncnc3ccccc23)sc(C(C)=O)c1C	Cruzain noTriton inconclusive
Cc1ccc(NC(=O)CN2C(=O)C(c3ccccc3)=NC23CCCCC3)cc1C	none
O=C(Nc1ccc2nc(SCC(=O)N3CCCc4ccccc43)sc2c1)c1ccccc1	Cruzain noTriton inconclusive
CCOc1ccc(/C=C/C(=O)c2ccc(-c3ccccc3)cc2)cc1	none
Cc1ccc(SCc2ccc(C(=O)Nc3cc([N+](=O)[O-])ccc3C)cc2)cc1	none
Cc1cccc(C)c1NC(=O)Cn1cnc2c(=O)n(C)c(=O)n(C)c21	none
COc1ccccc1C(=O)Nc1ccc(Oc2ncnc3sc(-c4ccccc4)cc23)cc1	Cruzain noTriton 6.3µM
COCCNC(=O)Cn1c(=O)c2cccn2c2ccc(F)cc21	none
COc1cccc(-n2c(SCC(=O)Nc3cc(C)ccc3C)nc3c(oc4ccccc43)c2=O)c1	none
COc1ccc(Cl)cc1N(C)C(=O)Cn1cnc2sc(C)c(S(=O)(=O)N3CCN(c4ncccn4)CC3)c2c1=O	Cruzain noTriton inconclusive
COc1ccc(NC(=O)/C(C#N)=C\c2cc(C)n(-c3ccc(Oc4ccc([N+](=O)[O-])cn4)cc3)c2C)cc1	Cruzain noTriton 7.9µM
C/C(=N\Nc1nc(-c2ccccc2)cs1)c1cccs1	Cruzain inh Det inconclusive, Cruzain noTriton 7.9µM
S=C(c1ccc(-c2cc(Cl)ccc2Cl)o1)N1CCOCC1	none
Cn1c2c(c(=O)n(C)c1=O)C(c1ccccc1[N+](=O)[O-])CC(=O)N2 (stereo unspecified)	none
CCc1cccc(C)c1Nc1c(-c2ccccc2)nc2sccn12	none
CCSc1nnc([C@@H](N)Cc2c[nH]c3ccccc23)o1	none
Cc1ccc(NC(=O)COC(=O)c2csc3c2CCC(C)C3)cc1S(=O)(=O)N1CCCCC1 (stereo unspecified)	Cruzain noTriton 25.1µM
COc1ccc(C(=O)Nn2c(SCC(=O)c3ccccc3)nc3ccccc3c2=O)cc1	Cruzain noTriton inconclusive
CC(=O)NCCc1nc2ccccc2n1CCCCOc1ccc(Cl)cc1	Cruzain noTriton inconclusive
Clc1ccc(-c2nnc(-c3ccco3)nc2N2CCCCC2)cc1	none
CS(=O)(=O)N1CCC2(CCCN(c3ccccn3)C2)CC1	none
Cc1nn(-c2ccccc2)c(N2CCCC2)c1/C=N/NC(=O)c1cc(-c2ccccc2)nc2ccccc12	Cruzain noTriton 4µM
Cc1cc(C)c(NC(=O)COc2ccccc2C(=O)Nc2ccc3c(c2)oc2ccccc23)c(C)c1	Cruzain noTriton 5µM
COc1ccc(C(=O)N/N=C/c2ccc(OC(=O)c3ccccc3)cc2)cc1	Cruzain noTriton inconclusive
